This passage reports growth inhibition results from PubChem BioAssay (NCI).

Molecules are shown by their SMILES. About 79,000 compounds went through this panel and 15% of them were active in at least one assay; those are over-represented in the sample as a whole. A number with no mark means an inactive call. Active and inactive are the calls of the source. No stated cut-off is given here; in the data, active means growth inhibition above about 70%; inactive means the rest.

A short description of assay [1]: NCI Yeast Anticancer Drug Screen. Data for the rad50 strain (AID 155).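 Further: 0% = growth of vehicle-only cultures of the same strain.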 The settings on record: S. cerevisiae rad50 strain growth inhibition, hits give high values. Put shortly: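 DNA repair mutant yeast, compound exposure, growth read-out; inhibition is taken relative to vehicle.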
Assay [2] can be described thus: NCI Yeast Anticancer Drug Screen. Data for the mec2-1 strain (AID 157). The settings on record: S. cerevisiae mec2-1 strain, hits give high values. Put shortly: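 Yeast mec2-1 mutant treated with compound. Readout: growth inhibition vs vehicle controls.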
The nature of assay [3]: NCI Yeast Anticancer Drug Screen. Data for the sgs1 mgt1 strain (AID 161).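 Further: 0% = growth of cultures given vehicle only.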 The settings on record: S. cerevisiae sgs1 mgt1 strain, hits give high values. Put shortly:
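Inhibition of yeast growth, normalised to vehicle-treated controls, is reported for a strain bearing genetic alterations in DNA damage repair.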

Assay [4] in a line: NCI Yeast Anticancer Drug Screen. Data for the cln2 rad14 strain (AID 165).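 Further: 0% = growth equal to vehicle treated cultures.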 The settings on record: S. cerevisiae cln2 rad14 strain, hits give high values. The method in brief:
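cln2 rad14 yeast strain; compound exposure; growth inhibition read vs vehicle controls.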

A short description of assay [5]: NCI Yeast Anticancer Drug Screen. Data for the bub3 strain (AID 167). The settings on record: S. cerevisiae bub3 mutant strain, hits give high values. The method in brief: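 In this screen, a yeast mutant lacking normal mitotic checkpoint function is challenged with compound. Relative growth versus vehicle gives the inhibition value.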
Assay [6] in a line: NCI Yeast Anticancer Drug Screen. Data for the mlh1 rad18 strain (AID 175). The settings on record: S. cerevisiae mlh1 rad18 strain growth inhibition, hits give high values. The method in brief:
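Yeast w/ defined DNA-repair lesions; compound exposure; growth vs vehicle controls → % inhibition.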

Setting [7] is: at 5.0 µM (retest, dose inferred, filed as 0.5).
Setting [8] is: at 50.0 µM (retest, dose inferred, filed as 5.0).

As for `C/C=C/C=C1\C=Cc2c(C(=O)OC)coc(=O)c21`, the growth inhibition in assay [1] (setting [7]) was -9%; in assay [1] (setting [8]), 85% (active); in assay [1] (at 50.0 µM), 92% (active); in assay [2] (setting [7]), 14%; in assay [2] (setting [8]), 91% (active); in assay [2] (at 50.0 µM) it was 94.2% (active). In addition, the growth inhibition was 7% in assay [3] (setting [7]); 85% (active) in assay [3] (setting [8]); 76.3% (active) in assay [3] (at 50.0 µM); -9% in assay [4] (setting [7]); 76% (active) in assay [4] (setting [8]); 62.8% in assay [4] (at 50.0 µM). Besides, the growth inhibition in assay [5] (setting [7]) is 15%; in assay [5] (setting [8]), 96% (active); in assay [5] (at 50.0 µM), 94% (active); in assay [6] (setting [7]) it was 14%; in assay [6] (setting [8]) it was 97% (active); in assay [6] (at 50.0 µM) it was 95% (active).

Regarding `CC(=O)Oc1c2c(c(OC(C)=O)c3c1n(C(C)=O)c1ccccc1n3C(C)=O)n(C(C)=O)c1ccccc1n2C(C)=O`, the growth inhibition in assay [1] (setting [7]) is 50%; in assay [1] (setting [8]), 50%; in assay [1] (at 50.0 µM), 78.2% (active); in assay [2] (setting [7]), 42%; in assay [2] (setting [8]), 42%; in assay [2] (at 50.0 µM), 74.8% (active). The growth inhibition in assay [3] (setting [7]) was 34%; in assay [3] (setting [8]), 34%; in assay [3] (at 50.0 µM) it was 79.7% (active); in assay [4] (setting [7]) it was 26%; in assay [4] (setting [8]), 26%; in assay [4] (at 50.0 µM) it was 62.5%. Further, the growth inhibition in assay [5] (setting [7]) is 44%; in assay [5] (setting [8]) it was 44%; in assay [5] (at 50.0 µM) it was 69.8%; in assay [6] (setting [7]), 51%; in assay [6] (setting [8]), 51%; in assay [6] (at 50.0 µM), 69.7%.

`Cc1[nH]c2ccccc2c1/C=C1/CCCCCCC1=O`: the growth inhibition is -1% in assay [1] (setting [7]); 45% in assay [1] (setting [8]); 93.8% (active) in assay [1] (at 50.0 µM); -20% in assay [2] (setting [7]); 34% in assay [2] (setting [8]); 93.6% (active) in assay [2] (at 50.0 µM). Moreover, the growth inhibition in assay [3] (setting [7]) was -11%; in assay [3] (setting [8]) it was 66%; in assay [3] (at 50.0 µM) it was 96.5% (active); in assay [4] (setting [7]), 3%; in assay [4] (setting [8]), 24%; in assay [4] (at 50.0 µM) it was 91.6% (active). The growth inhibition in assay [5] (setting [7]) is -2%; in assay [5] (setting [8]), 41%; in assay [5] (at 50.0 µM), 93.5% (active); in assay [6] (setting [7]), -7%; in assay [6] (setting [8]), 72% (active); in assay [6] (at 50.0 µM) it was 97.3% (active).

Regarding `Clc1ccc(CNc2ccc(Cl)c(Cl)c2)cc1`, the growth inhibition in assay [1] (setting [7]) was 8%; in assay [1] (setting [8]), 95% (active); in assay [1] (at 50.0 µM), 97.8% (active); in assay [2] (setting [7]), 36%; in assay [2] (setting [8]) it was 97% (active); in assay [2] (at 50.0 µM), 98.2% (active). Besides, the growth inhibition is 11% in assay [3] (setting [7]); 97% (active) in assay [3] (setting [8]); 98.2% (active) in assay [3] (at 50.0 µM); -10% in assay [4] (setting [7]); 91% (active) in assay [4] (setting [8]); 97.7% (active) in assay [4] (at 50.0 µM). Besides, the growth inhibition in assay [5] (setting [7]) was 2%; in assay [5] (setting [8]), 96% (active); in assay [5] (at 50.0 µM) it was 97.5% (active); in assay [6] (setting [7]), 15%; in assay [6] (setting [8]) it was 95% (active); in assay [6] (at 50.0 µM), 97% (active).

Consider `CC(C)C(=O)[O][Bi]([c]1ccccc1)[c]1ccccc1`, for which the growth inhibition in assay [1] (setting [7]) is 13%; in assay [1] (setting [8]), 92% (active); in assay [1] (at 50.0 µM), 82% (active); in assay [2] (setting [7]) it was 7%; in assay [2] (setting [8]), 78% (active); in assay [2] (at 50.0 µM), 87.2% (active). In addition, the growth inhibition in assay [3] (setting [7]) was -32%; in assay [3] (setting [8]) it was 93% (active); in assay [3] (at 50.0 µM), 87.5% (active); in assay [4] (setting [7]), 9%; in assay [4] (setting [8]) it was 90% (active); in assay [4] (at 50.0 µM), 85.6% (active). The growth inhibition was 11% in assay [5] (setting [7]); 93% (active) in assay [5] (setting [8]); 84.5% (active) in assay [5] (at 50.0 µM); 15% in assay [6] (setting [7]); 88% (active) in assay [6] (setting [8]); 91% (active) in assay [6] (at 50.0 µM).

As for `ONC(=Nc1cccc2ccccc12)C(=Nc1cccc2ccccc12)NO`, the growth inhibition in assay [1] (setting [7]) was 9%; in assay [1] (setting [8]), 65%; in assay [1] (at 50.0 µM), 33.9%; in assay [2] (setting [7]) it was -8%; in assay [2] (setting [8]), 97% (active); in assay [2] (at 50.0 µM), 23.3%. Also, the growth inhibition in assay [3] (setting [7]) is 8%; in assay [3] (setting [8]) it was 46%; in assay [3] (at 50.0 µM) it was 13.4%; in assay [4] (setting [7]), -16%; in assay [4] (setting [8]) it was 73% (active); in assay [4] (at 50.0 µM), -41.9%. The growth inhibition in assay [5] (setting [7]) is 10%; in assay [5] (setting [8]), 97% (active); in assay [5] (at 50.0 µM) it was 47.5%; in assay [6] (setting [7]) it was -9%; in assay [6] (setting [8]), 91% (active); in assay [6] (at 50.0 µM) it was 57.6%.

`CC(C)(C)C(=O)CC(=O)C(F)(F)C(F)(F)C(F)(F)F.[Ag]`: the growth inhibition was 97% (active) in assay [1] (setting [7]); 98% (active) in assay [1] (setting [8]); 91.8% (active) in assay [1] (at 50.0 µM); 99% (active) in assay [2] (setting [7]); 99% (active) in assay [2] (setting [8]); 93% (active) in assay [2] (at 50.0 µM). For the same compound, the growth inhibition was 99% (active) in assay [3] (setting [7]); 99% (active) in assay [3] (setting [8]); 90% (active) in assay [3] (at 50.0 µM); 92% (active) in assay [4] (setting [7]); 99% (active) in assay [4] (setting [8]); 89.6% (active) in assay [4] (at 50.0 µM). Moreover, the growth inhibition in assay [5] (setting [7]) was 98% (active); in assay [5] (setting [8]), 98% (active); in assay [5] (at 50.0 µM) it was 87.8% (active); in assay [6] (setting [7]) it was 98% (active); in assay [6] (setting [8]) it was 98% (active); in assay [6] (at 50.0 µM), 88.4% (active).

`NC(=S)c1cccc(C2Nc3ccccc3O2)c1` (stereo not given): the growth inhibition was -1% in assay [1] (setting [7]); 24% in assay [1] (setting [8]); 75.1% (active) in assay [1] (at 50.0 µM); 0% in assay [2] (setting [7]); 11% in assay [2] (setting [8]); 44% in assay [2] (at 50.0 µM). In addition, the growth inhibition in assay [3] (setting [7]) is 9%; in assay [3] (setting [8]), 18%; in assay [3] (at 50.0 µM), 39.1%; in assay [4] (setting [7]), 0%; in assay [4] (setting [8]), 30%; in assay [4] (at 50.0 µM), 37.7%. Further, the growth inhibition in assay [5] (setting [7]) was 47%; in assay [5] (setting [8]) it was 68%; in assay [5] (at 50.0 µM), 81.7% (active); in assay [6] (setting [7]), 37%; in assay [6] (setting [8]), 61%; in assay [6] (at 50.0 µM) it was 76.3% (active).

`O=C1CCCC/C1=C\c1ccc(Br)cc1`: the growth inhibition in assay [1] (setting [7]) is 1%; in assay [1] (setting [8]), 96% (active); in assay [1] (at 50.0 µM) it was 80.2% (active); in assay [2] (setting [7]) it was -21%; in assay [2] (setting [8]) it was 99% (active); in assay [2] (at 50.0 µM), 86.7% (active). For the same compound, the growth inhibition in assay [3] (setting [7]) was -28%; in assay [3] (setting [8]), 99% (active); in assay [3] (at 50.0 µM) it was 90.7% (active); in assay [4] (setting [7]) it was 9%; in assay [4] (setting [8]), 95% (active); in assay [4] (at 50.0 µM) it was 88.3% (active). In addition, the growth inhibition in assay [5] (setting [7]) was -55%; in assay [5] (setting [8]), 99% (active); in assay [5] (at 50.0 µM), 89.4% (active); in assay [6] (setting [7]), -17%; in assay [6] (setting [8]), 99% (active); in assay [6] (at 50.0 µM), 92.7% (active).

On to `CCCCCCCCCCCCCCSC(=NCC)NCC`, for which the growth inhibition in assay [1] (setting [7]) was 99% (active); in assay [1] (setting [8]), 99% (active); in assay [1] (at 50.0 µM) it was 99.2% (active); in assay [2] (setting [7]) it was 100% (active); in assay [2] (setting [8]), 100% (active); in assay [2] (at 50.0 µM), 99.5% (active). For the same compound, the growth inhibition is 100% (active) in assay [3] (setting [7]); 100% (active) in assay [3] (setting [8]); 99.2% (active) in assay [3] (at 50.0 µM); 99% (active) in assay [4] (setting [7]); 99% (active) in assay [4] (setting [8]); 97.4% (active) in assay [4] (at 50.0 µM). Besides, the growth inhibition in assay [5] (setting [7]) was 99% (active); in assay [5] (setting [8]) it was 99% (active); in assay [5] (at 50.0 µM), 99.3% (active); in assay [6] (setting [7]), 99% (active); in assay [6] (setting [8]), 99% (active); in assay [6] (at 50.0 µM), 99% (active).
